High-throughput results: PubChem, Broad Institute
Compounds with a hit are over-represented: about 1.4% of the library has one in this group of screens.
RAD52 inh – RAD52 DNA annealing inhibitors, primary screen, biochemical, FRET, single point, set 2 | inhibition, % at 18.7 µM | AID 651710, 2012 | hit rate 0.46% among 360,000 | recombinant RAD52 DNA annealing, FRET fluorescence | DNA repair protein RAD52 homolog (Homo sapiens), P43351;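 active means every replicate showing at least 50% inhibition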
Target sequence (P43351 whole entry, looked up): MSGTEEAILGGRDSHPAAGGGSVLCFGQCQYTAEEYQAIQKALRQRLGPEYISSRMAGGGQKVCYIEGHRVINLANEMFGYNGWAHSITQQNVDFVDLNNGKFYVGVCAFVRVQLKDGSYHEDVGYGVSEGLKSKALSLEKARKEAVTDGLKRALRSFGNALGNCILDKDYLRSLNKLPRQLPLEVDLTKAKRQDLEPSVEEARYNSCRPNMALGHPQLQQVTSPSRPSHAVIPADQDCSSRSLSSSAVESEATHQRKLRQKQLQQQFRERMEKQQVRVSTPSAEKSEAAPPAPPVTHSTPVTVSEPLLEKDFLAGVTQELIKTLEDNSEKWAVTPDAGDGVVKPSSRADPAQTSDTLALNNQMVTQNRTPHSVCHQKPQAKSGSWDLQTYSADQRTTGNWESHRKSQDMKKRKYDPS
MLL AF4-AF9 inh – inhibitors of AF4 peptide binding to AF9, primary screen, biochemical, AlphaScreen, biotin-AF4 peptide, FLAG-AF9, single point. Protein AF-9 (Homo sapiens), P42568. inhibition, % at 10 µM. hit rate 0.47% among 350,000. AID 651704, 2012;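 active means every replicate reaching a set inhibition limit, whatever the replicate mean, cut at about 25% in these data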;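 further: 0% = plate neutral control median and 100% = total signal loss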
GSIS activator – GLuc luminescence reporter in INS-1E cells, primary screen for activators of glucose-dependent secretion of insulin. INS-1E GLuc reporter insulin secretion, 2-3 h. activation, % at 16.6 µM. hit rate 0.61% among 370,000. AID 743287, 2014;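 active means lowest replicate activation of at least 40%, so every replicate reaches that level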;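 further: 0% = median of neutral control wells and 100% = median of IBMX positive control wells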
PGC1a acetyl inh – inhibitors of PGC1a acetylation signal, primary screen, cell-based, U2OS, AlphaScreen, inhibitor mode | AlphaScreen anti-acetyl-lysine; with virally co-expressed GCN5 acetyltransferase | inhibition, % at 15.6 µM | hit rate 0.17% among 350,000;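 active means every replicate shows inhibition of at least 40%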;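 further: 0% = neutral control wells and 100% = positive control wells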
RAD54 inh – inhibitors of human RAD54 branch migration, primary screen, biochemical, fluorescence, single point; inhibition, % at 10.4 µM; hit rate 0.14% among 360,000; RAD54 Holliday junction branch migration, FAM/BHQ fluorescence; DNA repair and recombination protein RAD54-like (Homo sapiens), Q92698;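 active means mean normalized replicate activity at least 40 and at least half of replicates scoring 40 or more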;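 further: 0% = median of neutral control wells and 100% = median of positive control wells; inhibitors cause a drop in the FAM fluorescence signal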
ERAP1 inh – human ERAP1 aminopeptidase inhibitors, primary screen, biochemical, single point, plate reader. Endoplasmic reticulum aminopeptidase 1 (Homo sapiens), Q9NZ08. recombinant ERAP1, Leu-AMC fluorescence, 60 min. inhibition, % at 10.7 µM. hit rate 0.15% among 340,000. AID 652197, 2013;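 active means mean replicate inhibition of at least 30%, or all replicates individually reaching that 30% level; inactive means mean below 30% and not every replicate reaching it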;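 further: 0% = neutral control wells and 100% = L-leucinethiol positive control wells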
RAD52 DNA ctr – DNA-binding compounds via dye displacement, dose response, artefact control for RAD52 inhibitor project, biochemical, fluorescence polarization, cherry-pick; shares compounds with RAD52 inh; Salmon sperm DNA/acridine orange FP displacement; AC50, µM; hit rate 8% among 1,000; AID 652128, 2013;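 active means fitted half-maximal concentration for signal loss at or below twice the highest dose tested, in every separate run, actives reach about 64 µM in these data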
Starred values were filed as active, the others as inactive; i = inactive; / = not tested or not shown.

SMILES | RAD52 inh | MLL AF4-AF9 inh | GSIS activator | PGC1a acetyl inh | RAD54 inh | ERAP1 inh | RAD52 DNA ctr
Oc1ccc2c3c1O[C@H]1c4[nH]c5ccccc5c4C[C@@]4(O)[C@@H](C2)N(CC2CC2)CC[C@]314 | 8.0 | 6.7 | / | -2.3 | 5.5 | -4.2 | /
O=C(O)[C@H]1[C@H](CO)[C@H]2Cn3c(ccc(C4=CCCC4)c3=O)[C@@H]1N2C(=O)Cc1ccccn1 | -20.1 | -5.9 | 5.8 | / | 3.6 | -0.1 | /
NC(Cc1ccc(F)cc1)c1csc(Nc2ncccn2)n1 (stereo unspecified) | -11.5 | -0.2 | 4.2 | / | 0.3 | 10.3 | /
CC(=O)C1CCC2C3CCC4CC(O)CCC4(C)C3CCC12C (stereo unspecified) | 6.6 | -1.1 | / | -2.5 | -2.0 | -2.7 | /
O=C(Cc1ccccn1)N1CCCCN2[C@H](CO)[C@@H](c3ccc(C#Cc4ccccc4)cc3)[C@H]2C1 | -26.5 | -1.0 | -14.9 | 11.1 | -5.0 | 2.0 | /
C[C@]12CCC3C(CC[C@H]4C[C@@H](O)CC[C@]34C)C1CC[C@@H]2OC(=O)[C@H](N)CCCCN (stereo partly specified) | 97.0* | 7.2 | 13.9 | 16.2 | 65.5* | -2.9 | i
CN1CCN(c2ccc(Cl)cc2N)CC1 | 1.3 | 0.3 | 7.5 | -1.2 | / | 5.2 | /
O=C(O)[C@@H]1[C@@H](CO)[C@@H]2Cn3c(ccc(C4=CCCC4)c3=O)[C@H]1N2C(=O)Cc1ccccn1 | -25.3 | 0.6 | 8.3 | / | 5.8 | 1.4 | /
Cc1ccc2c(C)c3ccc4ccccc4c3c[n+]2c1 | 93.5* | 1.3 | / | 6.9 | / | -172.5 | 13.5µM*
COc1ccc(CC2=NCCc3cc(OC)c(OC)cc32)cc1OC | 57.0* | -1.5 | 8.2 | -17.7 | 42.0 | -7.2 | i
NC1(C(=O)O)CCCc2ccc(N(CCCl)CCCl)cc21 (stereo unspecified) | 61.3* | 10.3 | / | 3.1 | 2.8 | 1.2 | i
Nc1ccc(CC(N)c2csc(Nc3ncccn3)n2)cc1 (stereo unspecified) | 86.8* | 13.6 | 5.4 | / | 18.6 | 2.4 | i
Cc1[nH]c2ccc(O)cc2c1CCN | 80.9* | 31.9* | / | -1.4 | 2.4 | 6.0 | i
COc1cc2c(cc1OC)-c1c(OC)c(OC)cc3c1[C@H](C2)N(C)CC3 | 75.6* | 9.7 | 7.9 | 9.1 | 91.1* | -1.5 | i
O=C(Cc1ccccn1)N1CCCCN2[C@H](C1)[C@@H](c1ccc(-c3ccccc3F)cc1)[C@@H]2CO | -6.7 | -7.2 | 13.3 | 7.8 | 1.0 | 0.3 | /
COC(=O)[C@H]1[C@H](CO)[C@H]2Cn3c(ccc(-c4ccc(OC)cc4)c3=O)[C@@H]1N2C(=O)c1ccccc1F | 8.4 | -17.3 | 6.8 | / | -4.3 | 0.1 | /
NC(N)=Nc1ccc2[nH]c3c(c2c1)C[C@@]1(O)[C@H]2Cc4ccc(O)c5c4[C@@]1(CCN2CC1CC1)C3O5 (stereo partly specified) | 52.8* | / | -4.6 | -5.9 | 34.6 | -0.6 | i
COc1cc2c(ccc3c4cc(OC)c(OC)cc4c[n+](C)c23)cc1O | 97.5* | -3.1 | / | -12.5 | / | 5.9 | 20.9µM*
N#Cc1cccc(-c2ccc([C@H]3[C@H]4CN(C(=O)Cc5ccccc5)CCCCN4[C@H]3CO)cc2)c1 | -22.0 | -1.7 | -6.8 | 0.2 | 0.0 | -1.8 | /
NC(N)=N/N=C/c1ccc(N(c2ccccc2)c2ccccc2)cc1 | 88.7* | -27.7 | 320.8* | / | -0.2 | -33.5 | i
O=C(Cc1ccccc1)N1CCCCN2[C@H](CO)[C@@H](c3ccc(C#Cc4ccccc4)cc3)[C@H]2C1 | -16.5 | -0.9 | -8.3 | -4.5 | 3.1 | -4.2 | /
Cc1[nH]c2c(C(F)(F)F)cccc2c1CCN | / | / | / | 7.1 | / | / | /
